Assay outcomes as filed in PubChem BioAssay.
SARS PLpro yeast: qHTS of Yeast-based Assay for SARS-CoV PLP; S. cerevisiae expressing SARS-CoV PLpro, growth rescue; Potency, µM (titrated, usually from 32.9 µM), hits mostly activators; actives 0.19% (n = 330,000); AID 485353, 2010; note: nearly all actives have a fitted effect of over 55% in size
NS1 function inh: qHTS Assay for Inhibitors of Influenza NS1 Protein Function. Potency, µM (highest dose often 46.1 µM). actives 0.4% (n = 270,000). AID 2326, 2010; note: actives are rising curves; nearly all actives have a fitted effect of over 50% in size
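Growth recovery, yeast-based: influenza A NS1 expressed in S. cerevisiae causes slow growth, and suppressors are detected by OD600. The parent strain without NS1 is used as positive control.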
Shiga inhibitor: A qHTS for Small Molecule Inhibitors of Shiga Toxin | Vero cells, Shiga toxin protein synthesis inhibition reporter | inhibition, % at 38.7 µM | actives 9.2% (n = 290,000) | AID 2315, 2010; in the data active = inhibition mostly above about 28%, no sharp cut-off; inactive = mostly below about 43%
Pf growth 48h: Primary qHTS for delayed death inhibitors of the malarial parasite plastid, 48 hour incubation. P. falciparum luciferase growth in erythrocytes, 48 h. Potency, µM (highest dose often 28.7 µM), actives largely listed as inhibitors. actives 5.9% (n = 310,000); active = well fitted inhibition curve with a large enough effect; inconclusive = small, poorly fitted or top-dose-only effect, or another doubt; inactive = no such curve, though single readings can be large or run the other way
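Read-out is firefly luciferase luminescence from an integrated reporter in P. falciparum, so falling signal marks reduced parasite growth. Infected erythrocytes were at 2% hematocrit and 0.1% parasitemia (final) in Albumax-supplemented RPMI 1640.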
Cycloheximide cs: Cycloheximide Counterscreen for Small Molecule Inhibitors of Shiga Toxin; cell reporter, cycloheximide protein synthesis inhibition counterscreen; max response, %; actives 12% (n = 300,000); AID 2314, 2010; in the data active = max response mostly above about 13%, no sharp cut-off; inactive = mostly below about 14%; note: read at 38.3 µM for the half of the compounds with a filed dose
Pf growth 96h: Primary qHTS for delayed death inhibitors of the malarial parasite plastid, 96 hour incubation; P. falciparum luciferase reporter growth, 96 h; Potency, µM (top dose mostly 28.7 µM), hits mostly inhibitors; actives 6.9% (n = 320,000); AID 504834, 2011; active = well fitted inhibition curve with a large enough effect; inconclusive = small, poorly fitted or top-dose-only effect, or another doubt; inactive = no such curve, though single readings can be large or run the other way
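Parasite growth measured via integrated firefly luciferase reporter in P. falciparum. Infected erythrocytes at 2% hematocrit, 0.05% parasitemia final were treated 96 hours at 37 C under 5% CO2, and luminescence was read.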
Hits are given with their value; – = inactive; ? = inconclusive; · = no result shown; [ ] = remark or other dose. Shown are actives, neighbours in structure and some others; about 21% of the full set was active somewhere. Unless noted, calls come from the whole dose curve.

SMILES	SARS PLpro yeast	NS1 function inh	Shiga inhibitor	Pf growth 48h	Cycloheximide cs	Pf growth 96h
COC(=O)c1sc2ccccc2c1-n1cccc1C(=O)C(=O)Nc1ccccc1	–	–	–	–	–	–
CCCc1nc(SCc2ccccn2)c2c(=O)n(C)c(=O)n(C)c2n1	–	–	–	·	–	–
CN1CCc2c(sc3nc(SCC(N)=O)n(-c4ccccc4)c(=O)c23)C1	–	–	–	?	–	·
COc1ccccc1NS(=O)(=O)c1cccc(C(=O)NN=C2CCCC2)c1	–	·	–	–	–	–
Clc1nnc(NN=C2CCCC2)c2ccccc12	–	–	–	–	–	–
CCOc1cc(CNc2ccc(Br)cc2)cc(Br)c1OCC(=O)NC(C)(C)C	–	–	–	?	–	·
Cn1nnnc1Sc1ncnc2scc(-c3cccc(F)c3)c12	–	·	·	4.7µM	·	?
O=C1Nc2cccnc2Sc2ccccc21	–	?	–	–	–	?
C=CCN1N=C(/C=C/c2ccc(C)cc2)CCC1=O	–	·	92	–	35	–
NC(N)=N/N=C/c1ccccc1OC(F)F	–	·	–	?	–	–
O=S(=O)(Nc1ccc(Cl)cc1)c1ccc2c(c1)CCO2	–	–	–	–	–	–
COc1ccc(C2CC(c3ccccc3)=NN2C(=O)CSc2ncccn2)cc1 (stereo not drawn)	–	–	–	?	–	?
COc1cccc(NC(=O)CSc2nc3ccccc3cc2Cc2ccccc2)c1	–	–	–	3.3µM	–	7.4µM
C=CCSc1nnc(NC(=O)c2nc(SCC)ncc2Cl)s1	–	–	–	·	–	?
COc1cccc(NC(=O)N2CCC(NC(=O)C3CCCCC3)CC2)c1	–	–	–	–	–	–
Cc1ccc2c([N+](=O)[O-])cccc2n1	–	?	–	–	–	–
NS(=O)(=O)c1ccc(NC(=O)COc2cccc3ccccc23)cc1	–	–	–	–	–	–
COc1cc(/C=C2/C(=O)N(C)C(=S)N2C)ccc1OCc1cccc(F)c1	–	–	–	–	–	3.3µM
COCCCNC(=S)NNC(=S)Nc1ccc(F)cc1F	–	–	54.4	·	44.4	–
COc1cc(OC)cc(C(=O)Nc2sc3c(c2C(N)=O)CCC3)c1	–	–	–	–	–	–
O=C(NCCCN1CCOCC1)c1cc(-c2ccc(F)cc2)on1	–	–	–	–	–	–
CCOc1cc(Cl)c(S(=O)(=O)NCCCN2CCOCC2)cc1Cl	–	–	–	–	–	–
Cc1ccc(-c2ccc(C(=O)Nc3ccccc3)o2)c2ccccc12	–	–	67.5	–	36.0	?
CCCN1CCC(=O)N(CCSc2ccccc2)CC1	–	–	44.4	–	40.3	–
N/C(=N\OC(=O)C1CCCCC1)c1ccncc1	–	–	30.2	–	10.9	–
SMILES	SARS PLpro yeast	NS1 function inh	Shiga inhibitor	Pf growth 48h	Cycloheximide cs	Pf growth 96h
O=C(CSc1nnc2ccccn12)Nc1cccc(-c2nc3ccccc3s2)c1	–	–	39.4	–	–	?
COC(=O)c1ccc(COc2ccc(NC(C)=O)cc2)o1	–	–	–	–	–	–
COC(=O)N1C(=O)[C@](c2ccc(OC)cc2)(C(C)C)N1C(=O)OC	–	–	–	–	10	–
COc1ccccc1OCC(=O)Nc1nnc(-c2ccco2)s1	–	–	–	–	47	–
COC(=O)c1ccc(OCc2cc(=O)n3ccsc3n2)cc1	–	–	142	–	49	–
Cn1nnnc1SCC(=O)Nc1ccc(Cl)c(S(=O)(=O)N2CCOCC2)c1	–	–	–	–	–	?
COc1ccc2cc(CN(CC3CCCO3)S(=O)(=O)c3ccccc3)c(=O)[nH]c2c1 (stereo not drawn)	–	–	–	–	–	·
CCOC(=O)C1(CC2CC2)CCN(C(=O)c2cccnc2C)CC1	–	–	–	–	16.9	–
C=CCNc1nc(C(=O)OCC(=O)NCc2ccccc2OC)cs1	·	·	·	?	·	–
CC1CC(C)CN(S(=O)(=O)c2ccc(C(=O)NCc3ccco3)cc2)C1 (stereo not drawn)	–	·	–	?	–	8.3µM
Cc1ccc(-c2nnc(Nc3ccc4c(c3)OCO4)c3ccccc23)cc1S(=O)(=O)NC(C)C	–	–	–	2.9µM	–	?
COC(=O)c1ccc(CSc2nnc(Nc3ccc(OC)cc3)s2)o1	–	–	–	–	–	?
Cc1ccc(C)n1-c1ccc(-n2cnnn2)cc1	–	–	–	?	–	?
CCN(CC)S(=O)(=O)c1c(OC)cc(C)c(Cl)c1C	–	–	–	?	–	–
COc1ccc([N+](=O)[O-])cc1NCC(=O)Nc1cccc(S(=O)(=O)N2CCCC2)c1	–	·	·	5.2µM	·	?
CC(NC(=O)Nc1ccc([N+](=O)[O-])cc1)C(c1cccs1)N1CCCC1 (stereo not drawn)	–	–	–	?	–	9.3µM
CCOc1ccccc1CNC(=O)C1CCCN(c2nn3c(=O)cc(C)nc3s2)C1 (stereo not drawn)	–	–	–	?	–	15µM
N#C/C(=N\Nc1ccc(S(=O)(=O)N2CCCCCC2)cc1)C(N)=S	–	–	–	–	–	?
Cc1ccc(/C=C2/NC(=O)N(Cc3ccccc3)C2=O)s1	–	4µM	–	10µM	55	?
O=C(CCc1nnc(CCc2ccccc2)o1)N1CCCC1c1nccs1 (stereo not drawn)	–	–	–	–	16.3	13.1µM
Cc1onc(-c2ccccc2)c1C(=O)N1CCCCCC1	–	–	–	–	–	?
Cc1cc2c(cc1S(=O)(=O)CCC(=O)NCCc1ccccc1)OCC(=O)N2	–	–	–	–	–	8.3µM
Cc1c(C#N)c(O)n(CCO)c(=O)c1N=Nc1ccc(S(N)(=O)=O)cc1	–	·	–	–	–	–
Cc1ccc(C(=O)COc2ccccc2N2C(=O)c3ccccc3C2=O)cc1	–	–	–	–	–	3.3µM
O=C(Nc1nnc(Cc2ccc(Cl)cc2)s1)c1cccs1	–	–	–	–	–	–
SMILES	SARS PLpro yeast	NS1 function inh	Shiga inhibitor	Pf growth 48h	Cycloheximide cs	Pf growth 96h
Cc1ccc(C(=O)Nc2ccc(N3CCN(C)CC3)cc2)cc1	–	–	56.3	–	34.3	–
O=C(CSc1nnc2ccc(-c3cccnc3)nn12)Nc1ccc(F)cc1	–	·	·	–	·	?
Cc1nc(Cl)sc1C(=O)Nc1cc(F)cc(F)c1	–	–	–	–	–	?
CCOC(=O)c1c(/N=C/C2=C(O)CC(C)(C)CC2=O)sc2c1CCCC2	–	–	–	–	–	–
Cc1cc(C)c(C(=O)COC(=O)c2cccnc2Cl)c(C)c1	–	·	90	–	56	–
O=S(=O)(c1ccc(F)cc1)N1CCN(CC(O)COCC2CCCO2)CC1 (stereo not drawn)	–	·	·	–	·	–
CC(C)/C=N/NC(=O)c1ccc(Cl)cc1	–	–	–	–	24.5	–
